For this test, the system named is LXRa homodimer (NR concentration 270 nM). Description: PBM binding z-score (relative to random genomic background probes); higher = stronger binding; sequences stand for … in GC…GCGATTGACAGCGTAGAATGAAGG
In short, it runs like this:
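Custom Agilent 4×180K protein-binding microarrays carried double-stranded probes. Their 34-nt variable regions held direct-repeat seeds, single-nucleotide variants, half-site ablations and random human genomic background sequences. Arrays were incubated 1 h with ligand-free nuclear receptor dimers in PBS pH 7.4, 2% milk, 0.02% Triton X-100, 1 mM DTT, 0.2 mg/mL BSA and 0.4 mg/ml salmon testes DNA. Antibodies against each partner (one per run) detected binding, and scanned fluorescence was regression-normalized. Binding z-scores use random background probes as reference.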
CCTAGTGGGTCAGGAGGTCACACACCGGATATGA showed a PBM binding z-score of 1.62.
The result for CCTACTGGGCAAAAAAGGTCATTGATGCCGATAA reads 3.15; that for TCTAGTTCGTCACGGAGGTCACACACGACGGGTA, 2.25; that for CCTAGTTGGTCAAGGTCACGCACGCTATAGGTAC, 2.22.
The figure for ATATGTAGGTTAGCGGGGGTCATTCAGACTAGGC is 3.96; for CCTAGATGGTCAGGAGGTCACACACCGGATATGA it is 2.
The result for CCTAGTTGGTCAGGAAGTCACACACCGGATATGA reads 0.553.
Sequence CGTCAAAGTTAAAGGTAACGTAACAGAAAGCAGC displayed a PBM binding z-score of -0.0511.
The figure for CCTACTGGGCCATTCAGAGGTCACTGATCATATG is 4.37; for TAGCCTCGGTCATTCAGGGGCCAGTATAGAAAGC it is 0.485.
The figure for CAAACTAGGCCAAGGTCAAAGTCGGTTTGTGCCA is 2.16; for ATCGAAAGGTCGAGTTGAGTATAGAGAAAGGGAA it is 0.29.
Sequence CGTCAAAGTTCAAGGTAAAGTAACAGAAAGCAGC gave a PBM binding z-score of 2.35.
Turning to CTATGTAGGTGAAGGGGGTCATTCAGTTTGAAAG, the PBM binding z-score stood at 1.53.
The figure for TCTAGTTGGTCACGGGGGTCACACACGACGGGTA is 2.06; for CCTTACGGGTCACTTACAGGTTATAGCATTTGGA it is 0.907; for CCTACTGGGCCATTCAGAGGTCATCGATCATATG it is 6.05.
The figure for CAAAATAGGTCAAGAGGTCAAAGTCCGCTTCCCG is 6.23.
The figure for TAGCCTAGGTCATGCGGGTCAGTATAGTGTCGGC is 1.06; for GCTTACGGGTCAAAGGTTAAAGCATGAATAGAAT it is 0.955.
Turning to CGTCCAAGGTCAAAGGTCAGCGAAGAGATGACGG, the PBM binding z-score amounted to 3.38.
The figure for ATCGAAAGGTCGACGAGGTGAGAATACACCGTTT is 0.0731; for CGTCCAAGGGCAATGCTAGGTCAGTGAAAGCATT it is 0.414.
The result for GCTTACGGGTCAAAAGTTATAGCATGAATAGAAT reads 0.0533; that for CCTACTGGGCCACGAAAGGTGATTGATTCAGTGA, -0.496.
The figure for CTATGTAGGTTAAGGGGGTCATTGAGTTTGAAAG is 2.68; for ATCGAAAGGTCGTGAGGTGAGTTTACAGAAAGGC it is 0.339.
Sequence TCTACTTGGTCACGGAGGTCACACACGACGGGTA yielded a PBM binding z-score of 3.08.
The result for TCGAGTAGGTTACGGGGGCGTTCAGGGATGAAGA reads 0.585; that for TATACAGGATCAAAGGCCAGAGTACGAATGTCGA, -0.0452.
The result for CCTAGTTGGTCAAGGTCCCACACGCTATAGGTAC reads 0.55; that for CCCAGTAGGTTACGAGGGGGCATTCAGTGCGAAT, 1.48; that for AGAATGGGGTTATTAAGATCAGGGAATTGCGGTC, 0.597.
The result for ATCGAAAGGTCGTGAAGTGAGTATACAGAAAGGC reads 0.493; that for GCTGCTAGGTCAGGTTGGTCAGCTAACGGGTACG, -0.0662.
For CCTTACGGGTCACTGACAGCTTATAGCATTTGGA, the PBM binding z-score was found to be 0.0209.
The figure for AGAATGAGGTTAGCAAAGATCAGGGAAACGCTTG is -0.0125.
The figure for CCTAGTTGGTCAGGGGGTCACACACCGGATATGA is 1.32.
Turning to AGTCGGAGGACAAAGGTCAGAGCTACGCCAGTGA, the PBM binding z-score was 1.6.

Values taken from the supplement of paper PMC6555819.
